Assay outcomes as filed in PubChem.
MARV entry inh = Marburg virus entry inhibition | Potency, µM (series often up to 49.2 µM), inactives show at the top dose activity change, negative = inhibition, hits mostly inhibitors | 18,000 tested, 6.5% active | AID 720532 | Marburg virus pseudotype entry/binding inhibition, cell-based
LASV entry inh = Lassa virus entry inhibition | Lassa virus pseudotyped entry inhibition, cell-based qHTS | 18,000 tested, 4.1% active | Potency, µM (doses to about 49.2 µM), without a hit: at the top dose activity change, negative = inhibition, hits mostly inhibitors | AID 720533
* marks the source's active call; other numbers are inactive results; u = inconclusive; x = not tested or not shown; ! = repeats disagree; [ ] = dose if it differs, or a comment. An excerpt weighted towards active compounds, which were near 8% of everything screened. Calls follow the shape of the full dose curve; tested in HEK293 cells. % is scaled to controls: 0 for no effect and ±100 for the full control effect; potency is read from the fitted curve at half-maximal effect.

SMILES	MARV entry inh	LASV entry inh
COc1cc(C(CCN2CCOCC2)c2c(OC)cc(OC)c3c(-c4ccccc4)cc(=O)oc23)cc(OC)c1OC (configuration not stated)	10µM*	4.47µM*
COc1cc(/C=C/C(=O)N2CCC=CC2=O)cc(OC)c1OC	10µM*	u
CCCCCN=c1ccn(Cc2ccccc2)c2ccccc12	14.1µM*	20µM*
C[C@@H]1N[S+](=O)([O-])c2ccc(F)cc2O[C@H]1c1ccccc1	u	9.4%
CC(C)=CCCC(C)=CCON=C1C[C@@H](O)[C@@H](O)[C@@H]2[C@H]3C(=O)N(Cc4ccccc4)C(=O)[C@@H]3CC[C@@H]12	3.0%[8.59 µM]	-0.5%[8.59 µM]
C[C@@H]1CC[C@H]2C(=O)N(Cc3cccc([N+](=O)[O-])c3)C[C@H](O)CN2[C@@H]1c1ccc(Br)cc1	32.5%[8.59 µM]	14.9%[8.59 µM]
C[C@H]1[C@@H](c2ccccc2)Oc2c(Cl)cccc2S(=O)(=O)N1Cc1ccc(Cl)cc1	-24.3%	-8.1%
CC1CC[C@@]2(OC1)OC1CC3C4CC[C@H]5CC(O)CC[C@@]5(C)C4CC[C@]3(C)C1C2C (some centres not stated)	-3.0%	-8.1%
N#Cc1c(NC(=O)c2ccc(F)cc2)sc2c1CCCC2	48.6%	21.3%
CCC1CN2CCC1CC2[C@@H](Oc1cc2ccccc2c2ccccc12)c1ccnc2ccc(O)cc12 (some centres not stated)	41.6%[8.59 µM]	0.4%[8.59 µM]
COc1cccc([C@@H]2Oc3ccc(Br)cc3C[C@@H]2OC(=O)Nc2cc(OC)c(OC)c(OC)c2)c1	-5.4%[8.59 µM]	20.8%[8.59 µM]
CN1CCCN(C(c2ccccc2)c2ccc(Cl)cc2)CC1 (configuration not stated)	7.08µM*	22.4µM*
C[C@@H]([C@H](O)c1ccccc1)N(C)C	32.5%	3.8%
Cc1ccc2c(=O)c3ccccc3n(CCCN)c2c1C	10µM*	10µM*!
O=c1cc(-c2ccc(O)cc2)oc2cc(O[C@H]3OC(CO)C(O)C(O)C3O)cc(O)c12 (some centres not stated)	66.5%	44.5%
CCCCCCN1C(=O)CC[C@@]23C1=NC(C(=O)OC)=C(C(=O)OC)[C@@H]2N(Cc1ccccc1)c1ccccc13	-28.3%[8.59 µM]	-17.1%[8.59 µM]
COC(=O)C1=C(C)N(CCC(C)O[Si](C)(C)C(C)(C)C)C(=O)N(C(C)=O)C1c1ccccc1 (configuration not stated)	7.2%[8.59 µM]	2.9%[8.59 µM]
CCC(N)C(O)c1ccc(O)c(O)c1 (configuration not stated)	-3.1%	8.7%
Cc1cc(C)cc(C(=O)OC2C[C@H]3CC[C@@H](C2)N3C)c1 (some centres not stated)	11.2µM*	u
COC(=O)CC=C1c2ccccc2[C@@H](O)[C@@H]1C	52.2%[8.59 µM]	-16.8%[8.59 µM]
CN(C)[C@@H]1C(=O)C(C(N)=O)=C(O)[C@@]2(O)C(=O)C3=C(O)c4c(O)cccc4[C@@](C)(O)[C@H]3[C@H](O)[C@@H]12	u	-23.4%
C=CC1CC2C=CCOP(=O)(O1)O2 (configuration not stated)	u	-11.7%
Cc1cc(C)c2c(c1)CO[C@H]([C@H](O)CO)[C@H]2C=Cc1ccccc1	u	-14.7%[8.59 µM]
COc1cc([C@@H]2c3cc4c(cc3[C@@H](O[C@@H]3O[C@H]5CO[C@@H](C)O[C@@H]5[C@@H](O)[C@H]3O)[C@@H]3COC(=O)[C@@H]23)OCO4)cc(OC)c1O	u	2.82µM*
COc1cc([C@@H]2c3cc4c(cc3C(O[C@@H]3O[C@@H]5COC(c6cccs6)O[C@H]5[C@H](O)[C@H]3O)C3COC(=O)[C@@H]32)OCO4)cc(OC)c1O (some centres not stated)	u	3.98µM*
SMILES	MARV entry inh	LASV entry inh
CC[N+](CC)(CC)CCC(O)(c1ccccc1)C1CCCCC1 (configuration not stated)	4.7%[17.8 µM]	-9.8%[17.8 µM]
CC(=O)O.CC(=O)O.[Cd]	2.82µM*	7.94µM*
C#Cc1cccc(Nc2ncnc3cc(OCCOC)c(OCCOC)cc23)c1	-4.3%	u
COc1cc(OC)c2c(-c3cccc(/C=C/c4ccc(F)cc4)c3)cc(=O)oc2c1	19.6%	2.9%
CC(C)C[C@H](NC(=O)[C@@H](O)[C@H](N)Cc1ccccc1)C(=O)O	-10.0%	u
Oc1ccc([C@H]2CNCc3c2ccc(O)c3O)cc1O	6.31µM*	-21.0%
O=C(O)c1cc(O)c(O)c(O)c1	3.16µM*	11.2µM*
COc1cc2c3cc1Oc1cc(ccc1O)CC1c4c(cc(OC)c(O)c4Oc4ccc(cc4)CC3N(C)CC2)CC[N+]1(C)C (configuration not stated)	-4.4%	2.5%
CC=C(C)[C@H](O)C[Si](C)(C)c1ccccc1	-3.0%[8.59 µM]	-27.4%[8.59 µM]
C=CC1(O)C(OC)=CC2C(=O)C1C(c1ccccc1)C2C (configuration not stated)	14.1%[8.59 µM]	x
N=c1ccn2c(n1)OCC1C2O[C@@H](O)[C@H]1O (some centres not stated)	14.1µM*	u
Cc1ccc(O)cc1Nc1ccnc2cc(-c3ccccn3)ccc12	14.1µM*	u
CC(=O)OCOC(=O)CN(CC(=O)OCOC(C)=O)c1ccccc1OCCOc1ccccc1N(CC(=O)OCOC(C)=O)CC(=O)OCOC(C)=O	15.8µM*	u
CN1CCCCC1Cn1cc(C(=O)c2cc([N+](=O)[O-])ccc2I)c2ccccc21 (configuration not stated)	10µM*	u
CN1C(=O)c2ccccc2C1=O	19.5%[107 µM]	-1.2%[107 µM]
COC(=O)N[C@@H](c1ccc(Cl)cc1)C(C(C)=O)C(=O)OC (some centres not stated)	13.5%[8.59 µM]	1.3%[8.59 µM]
CCN1C(=NCCCOC(C)C)N[C@H](c2ccccc2)[C@H](C(=O)OC)[C@H]1C	0.1%[8.59 µM]	32.6%[8.59 µM]
NCc1ccc(-c2nc(-c3ccc(Cl)c(O)c3)c(-c3ccncc3)[nH]2)cc1	u	20.4%
COc1cccc([C@H]2Oc3ccc(OC)cc3C(=NO[C@H](C)CN3CCCc4nc(C)c(C)cc43)[C@H]2O)c1	u	6.2%[8.59 µM]
CC1=CC[C@@H](COc2ccccc2)O[C@@]2(C1)C(=O)N(Cc1ccc(Br)cc1)c1ccccc12	25.0%[8.59 µM]	-24.6%[8.59 µM]
COc1ccc(COc2ccc(Cc3cnc(N)nc3N)cc2OC)cc1	-16.9%	157.7%
COC[C@H]([C@@H](O)[C@@H](O)C(=O)NCC[C@@H](C)c1nc(/C=C/C[C@H]2OC3(C[C@H](O)[C@H]2C)OC([C@@H](C[C@@H](O)[C@@H](C)[C@@H](O)[C@@H](C)/C=C(C)/C(C)=C/C=C/C(C)=C\C#N)OC)[C@@H](OP(=O)(O)O)C3(C)C)co1)N(C)C (some centres not stated)	0.112µM*	70.8µM*
COc1ccc(C(=O)N(Cc2cc3cccc(C)c3nc2N(C)C)CC2CCCO2)cc1 (configuration not stated)	-15.2%	-11.0%
C#CCCCON=C1C[C@@H](O)[C@H](O)[C@H]2[C@@H]3C(=O)N(Cc4ccccc4)C(=O)[C@@H]3CC[C@H]12	11.0%[8.59 µM]	7.3%[8.59 µM]
O=C(NC(CC1=CCCCC1)c1ccc2c(c1)OCO2)C(F)(F)F (configuration not stated)	47.2%[8.59 µM]	26.8%[8.59 µM]
SMILES	MARV entry inh	LASV entry inh
O=C(C=Cc1ccccc1)Nc1cccc(C(=O)N2CCCC2)c1	42.4%	37.7%
Cc1cc(O)c(C=O)c(O)c1C(=O)O	-1.8%	0.5%
CC(C)[C@@H]1CC[C@@H](C)C[C@H]1OC(=O)c1ccccc1O	-13.4%	-10.3%
COc1ccc(O)c(C(C)(C)C)c1	u	-9.1%
Nc1nc(Cl)c2ncn(C3OC(CO)C(O)C3O)c2n1 (configuration not stated)	19.3%	5.4%
C=CCN1c2ccccc2[C@]23C[C@@H](C(=O)OC)N(C(=O)Nc4ccccc4F)C2=NC(C(=O)OC)=C(C(=O)OC)[C@H]13	2.9%[8.59 µM]	12.3%[8.59 µM]
COc1cc(OC)c2ccc(=O)oc2c1C(CCN1CCOCC1)c1ccc(N(C)C)cc1 (configuration not stated)	-11.1%	6.1%
CC(=O)[O][Hg][c]1ccccc1	u	0.501µM*
N[C@@H](Cc1ccc(O)c(O)c1)C(=O)O	7.94µM*!	u
